Test results: PubChem BioAssay (NCATS)
Inconclusive results are not listed. The source made the active and inactive calls. Unless noted, calls come from the whole dose curve; as a rule, active = well fitted curve in either direction with a large enough effect (not every such curve was filed as active); inconclusive = small, poorly fitted or top-dose-only effect, or another doubt; inactive = flat fitted curve, though single readings scatter.

Columns and labels:
[1] = target: Lysosomal acid glucosylceramidase (Homo sapiens) (UniProt P04062); assay: Glucocerebrosidase-p2 (AID 348; in the data active = potency below about 10 µM; note: potency is the fitted concentration of half-maximal effect); settings: purified GBA, blue fluorogenic substrate, 40 min
Lysosomal acid glucosylceramidase (Homo sapiens), sequence (P04062 whole entry, looked up): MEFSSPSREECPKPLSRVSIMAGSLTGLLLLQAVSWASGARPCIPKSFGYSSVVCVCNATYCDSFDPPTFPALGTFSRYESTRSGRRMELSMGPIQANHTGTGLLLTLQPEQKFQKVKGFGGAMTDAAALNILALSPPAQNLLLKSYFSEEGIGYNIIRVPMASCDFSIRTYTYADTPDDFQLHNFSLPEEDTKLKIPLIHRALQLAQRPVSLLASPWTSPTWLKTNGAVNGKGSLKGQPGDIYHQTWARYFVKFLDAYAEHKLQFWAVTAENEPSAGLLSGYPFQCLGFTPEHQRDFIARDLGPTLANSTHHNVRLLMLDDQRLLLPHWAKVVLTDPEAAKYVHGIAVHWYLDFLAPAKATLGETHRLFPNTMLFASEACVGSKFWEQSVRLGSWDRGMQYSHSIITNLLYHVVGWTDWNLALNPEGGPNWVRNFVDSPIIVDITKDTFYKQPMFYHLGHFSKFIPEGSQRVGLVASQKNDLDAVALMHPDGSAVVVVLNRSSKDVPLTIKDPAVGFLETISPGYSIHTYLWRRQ
Summary of the method: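 Normal human glucocerebrosidase (0.2 nM) with blue fluorogenic substrate (80 uM final) in citrate/phosphate pH 5.9 with 10mM sodium taurocholate, 0.01% tween-20; 40 min RT, NaOH/glycine stop; fluorescence Ex 365/Em 440; AC50 from a titration from 0.6 nM upwards.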

[2] = AP1 Signaling Pathway (AID 357); settings: ME-180 AP-1-bla reporter, EGF-induced, beta-lactamase ratio, 5 h; at 7.69 µM (top of the series) unless noted;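 note: ME-180 reporter cells stimulated with EGF at its EC50 level; % is set by controls: 0 for no effect and ±100 for the full control effect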
Summary of the method: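 Modulation of EGF-driven AP-1 transcription was assessed with a beta-lactamase reporter in ME-180 cells. Compound and EC50 EGF were co-incubated 5 hours at 37 °C before 2.5-hour CCF4 loading at room temperature and dual-emission reading.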

[3] = NFAT Signaling Pathway (AID 444); settings: Jurkat NFAT-bla M1, carbachol, beta-lactamase ratio, 5 h; at 7.69 µM (top of the series) unless noted;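 note: carbachol stimulus at about its EC50 of 1 µM final; % is set by controls: 0 for no effect and ±100 for the full control effect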
Summary of the method: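 Jurkat cells with NFAT-driven β-lactamase reporter and co-expressed M1 receptor, stimulated with carbachol (final 1 uM, ~EC50), compound titration, 5 h at 37 °C. CCF4 loaded 1 h at RT; 460/530 nm ratio gave %activity and AC50.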

[4] = Stat Signaling Pathway (AID 446); settings: ME-180 (cervical carcinoma) SIE beta-lactamase reporter, IL-6 stimulated, 5 h; at 7.69 µM (top of the series) unless noted;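 note: ME-180 cervical cancer cells given 40 pM IL-6 alongside compound; SIE-controlled beta-lactamase reporter measured as 460/530 nm FRET emission ratio; % is set by controls: 0 for no effect and ±100 for the full control effect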
Summary of the method: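 Compound effects on IL-6-induced STAT reporter activity were measured in ME-180 cells. After overnight culture, cells were co-treated with 40 pM IL-6 for 5 hrs before beta-lactamase substrate loading at room temperature.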

[5] = target: Glucocorticoid receptor (Homo sapiens) (UniProt P04150); assay: GR-GFP Redistribution (AID 450;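 active = compounds whose dose series gives a full or clear partial fitted curve of increased nuclear translocation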; note: potency is the fitted concentration of half-maximal effect); settings: U2OS GR-GFP nuclear translocation, laser cytometry, 2 h
Glucocorticoid receptor (Homo sapiens), sequence (P04150 whole entry, looked up, the tested form may be a part): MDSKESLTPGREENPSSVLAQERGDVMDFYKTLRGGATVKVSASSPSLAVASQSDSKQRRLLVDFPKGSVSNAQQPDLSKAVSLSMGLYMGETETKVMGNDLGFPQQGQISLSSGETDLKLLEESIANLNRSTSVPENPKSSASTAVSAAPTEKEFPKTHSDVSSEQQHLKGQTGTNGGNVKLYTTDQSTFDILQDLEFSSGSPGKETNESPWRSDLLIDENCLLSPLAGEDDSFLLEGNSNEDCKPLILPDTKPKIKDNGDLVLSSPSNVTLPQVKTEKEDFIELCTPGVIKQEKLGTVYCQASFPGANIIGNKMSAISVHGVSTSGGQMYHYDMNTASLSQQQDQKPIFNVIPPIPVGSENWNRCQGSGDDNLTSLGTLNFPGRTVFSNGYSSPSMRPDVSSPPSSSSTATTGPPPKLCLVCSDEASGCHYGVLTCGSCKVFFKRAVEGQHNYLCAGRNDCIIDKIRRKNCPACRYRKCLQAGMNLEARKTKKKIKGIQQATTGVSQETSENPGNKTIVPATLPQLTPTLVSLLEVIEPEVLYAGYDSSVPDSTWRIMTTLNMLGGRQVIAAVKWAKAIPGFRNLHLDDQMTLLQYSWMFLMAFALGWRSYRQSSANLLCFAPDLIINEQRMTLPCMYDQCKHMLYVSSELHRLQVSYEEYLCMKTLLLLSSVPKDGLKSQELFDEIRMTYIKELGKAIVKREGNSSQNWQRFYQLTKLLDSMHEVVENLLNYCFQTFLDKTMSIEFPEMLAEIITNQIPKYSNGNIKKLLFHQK

[6] = target: Glucocorticoid receptor (Homo sapiens) (UniProt P04150); assay: GR-EFC Redistribution (AID 451; calls by dose curve; note: potency is the fitted concentration of half-maximal effect); settings: CHO-K1 GR-EFC translocation, beta-gal luminescence, 2 h
Summary of the method: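 CHO-K1 cells expressing nuclear EA and GR-ED fragments of b-gal; compounds titrated up to 46 uM final, 2 h at 37 C. GR nuclear translocation read as complemented b-gal luminescence after 1 h RT detection.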

[7] = target: Mitogen-activated protein kinase 10 (Mus musculus) (UniProt Q61831); assay: JNK3 AlphaScreen Assay (AID 530); settings: JNK3 lysate, c-Jun phosphorylation; series mostly up to 57.1 µM;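 note: kinase came from lysate of stimulated human HepG2 cells; signal reports phosphorylation of biotinylated GST-cJun 1-79 at Ser73 with 10 µM ATP; % is set by controls: 0 for no effect and ±100 for the full control effect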
Summary of the method: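 HepG2 lysate (IL-1b/TNFa pre-activated) + biotin-GST-cJun 1-79 + anti-pSer73 cJun; cpd titration, 15 min RT; ATP 10 uM start; Tris pH 7.6, MgCl2, DTT, vanadate; beads in EDTA buffer; AlphaScreen.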

[8] = target: 3',5'-cyclic-AMP phosphodiesterase 4B (Homo sapiens) (UniProt Q07343); assay: qHTS Assay for Inhibitors of PDE-IV (AID 607; active = well fitted activation curve with a large enough effect in the main read-out, with a control signal flat, not every such curve was filed as active; note: % of control where 0% means no effect); settings: HEK293 ACTOne CNG channel cells, membrane potential fluorescence; series mostly up to 22.9 µM
3',5'-cyclic-AMP phosphodiesterase 4B (Homo sapiens), sequence (Q07343 whole entry, looked up): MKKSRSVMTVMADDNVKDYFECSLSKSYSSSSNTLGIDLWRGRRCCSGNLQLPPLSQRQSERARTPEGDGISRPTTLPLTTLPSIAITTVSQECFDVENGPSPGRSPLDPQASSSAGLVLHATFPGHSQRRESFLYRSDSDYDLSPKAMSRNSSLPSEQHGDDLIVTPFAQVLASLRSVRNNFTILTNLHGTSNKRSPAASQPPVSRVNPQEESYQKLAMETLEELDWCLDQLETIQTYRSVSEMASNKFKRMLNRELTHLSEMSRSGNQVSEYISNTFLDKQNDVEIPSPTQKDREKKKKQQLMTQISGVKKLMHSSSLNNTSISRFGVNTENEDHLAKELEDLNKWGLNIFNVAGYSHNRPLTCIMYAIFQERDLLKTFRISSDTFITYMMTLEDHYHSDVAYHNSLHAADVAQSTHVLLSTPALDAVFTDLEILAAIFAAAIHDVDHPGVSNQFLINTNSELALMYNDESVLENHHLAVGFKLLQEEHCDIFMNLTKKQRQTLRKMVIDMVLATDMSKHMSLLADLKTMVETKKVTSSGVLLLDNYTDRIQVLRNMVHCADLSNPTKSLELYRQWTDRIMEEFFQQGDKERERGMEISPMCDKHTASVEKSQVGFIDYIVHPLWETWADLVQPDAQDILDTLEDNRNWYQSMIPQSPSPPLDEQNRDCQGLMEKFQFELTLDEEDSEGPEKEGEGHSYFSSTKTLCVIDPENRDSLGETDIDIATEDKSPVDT
Summary of the method: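 ACTOne HEK293 cells carry a modified cAMP-gated CNG channel and express endogenous PDE4; plated 1000 cells/well, compounds up to 22.9 uM final. Membrane-potential dye fluorescence (ex 535/em 590) was read; parental cells received 10 uM forskolin + 100 uM RO 20-1724.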

[9] = Primary qHTS for small molecule stabilizers of the endoplasmic reticulum resident proteome: Secreted ER Calcium Modulated Protein (SERCaMP) assay (AID 1508630; active = well fitted curve in the direction sought with a large enough effect; an effect the other way counts as inactive or inconclusive; note: % is set by controls: 0 for no effect and ±100 for the full control effect); settings: SH-SY5Y GLuc-SERCaMP (Gaussia luciferase released on ER calcium loss) secretion, thapsigargin, luminescence; series mostly up to 38.4 µM
Summary of the method: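 The SH-SY5Y reporter protocol was run at 3 concentrations up to 38.3 uM (primary) or 11 concentrations (follow-up): 16 h compound, 100 nM thapsigargin for 4 h, then extracellular luciferase luminescence.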

[10] = target: Cytochrome P450 3A4 (Homo sapiens) (UniProt P08684); assay: qHTS Assay for Inhibitors and Substrates of Cytochrome P450 3A4 (AID 884; active = well fitted curve in the direction sought with a large enough effect; an effect the other way counts as inactive or inconclusive; note: potency is the fitted concentration of half-maximal effect; nearly all actives have a fitted effect of over 50% in size); settings: recombinant CYP3A4, Luciferin-PPXE luminescence; series mostly up to 57.1 µM
Cytochrome P450 3A4 (Homo sapiens), sequence (P08684 whole entry, looked up): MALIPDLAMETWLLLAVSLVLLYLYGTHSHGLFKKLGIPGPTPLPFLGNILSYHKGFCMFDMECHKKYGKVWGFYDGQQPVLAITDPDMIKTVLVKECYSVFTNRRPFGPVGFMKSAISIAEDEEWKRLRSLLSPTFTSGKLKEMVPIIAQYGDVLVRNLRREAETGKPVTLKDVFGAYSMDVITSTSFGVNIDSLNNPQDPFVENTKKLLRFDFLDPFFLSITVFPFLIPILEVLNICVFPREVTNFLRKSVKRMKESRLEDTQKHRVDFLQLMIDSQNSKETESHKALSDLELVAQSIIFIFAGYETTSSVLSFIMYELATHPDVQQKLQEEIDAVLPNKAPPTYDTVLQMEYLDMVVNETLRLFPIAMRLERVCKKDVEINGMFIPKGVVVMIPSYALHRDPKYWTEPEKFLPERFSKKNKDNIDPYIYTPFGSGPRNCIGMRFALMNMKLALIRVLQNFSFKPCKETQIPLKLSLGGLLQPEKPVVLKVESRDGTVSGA
Summary of the method: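 Luminescent readout of luciferin produced by CYP3A4 (20 nM) dealkylation of Luciferin-PPXE, 25 uM (its KM). NADPH-driven reaction ran 60 min at RT after 10 min compound preincubation; data scaled to 57 uM ketoconazole as 100% inhibition.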

[11] = target: Cytochrome P450 3A4 (Homo sapiens) (UniProt P08684); assay: qHTS Assay for Activators of Cytochrome P450 3A4 (AID 885; active = well fitted curve in the direction sought with a large enough effect; an effect the other way counts as inactive or inconclusive; note: nearly all actives have a fitted effect of over 65% in size); settings: recombinant CYP3A4, Luciferin-PPXE luminescence, 60 min; series mostly up to 57.1 µM
Summary of the method: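 CYP3A4 activity: Luciferin-PPXE O-dealkylation, 25uM substrate, 200mM KPO4, RT throughout. Read-out is luciferase luminescence; higher values reflect activation.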

[12] = Confirmation and Secondary Assay for Modulators of Hemoglobin Beta Chain Splicing at IVS2 654 locus (AID 910; active = well fitted curve in the direction sought with a large enough effect; an effect the other way counts as inactive or inconclusive;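 note: HeLa cells stably carrying EGFP split by mutant beta-globin IVS2-654 intron; % of control where 0% means no effect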); settings: HeLa EGFP-654 splicing reporter, GFP fluorescence, 48 h; series mostly up to 38.3 µM
Summary of the method: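 HeLa cells stably expressing EGFP interrupted by β-globin IVS2-654 intron, seeded overnight in Opti-MEM/2% FCS, then treated 2 days at 37 °C. Restored splicing read as total peak GFP intensity per well by laser scanning cytometry (488 nm excitation, 500–520 nm emission); 500 nM antisense PNA as control.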

[13] = Confirmation and Secondary Assay for Modulators of Hemoglobin Beta Chain Splicing at IVS2 705 locus (AID 930; active = well fitted curve in the direction sought with a large enough effect; an effect the other way counts as inactive or inconclusive;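 note: HeLa cells stably expressing the EGFP-705 splicing reporter; GFP fluorescence per well restored by corrected splicing of the IVS2-705 intron in EGFP; % of control where 0% means no effect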); settings: HeLa EGFP-705 splicing reporter, GFP fluorescence, 48 h; series mostly up to 38.3 µM
Summary of the method: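 Stable HeLa line with EGFP disrupted by mutant beta-globin intron 2 (705). Overnight attachment, then 2 days of compound at 37C, 5% CO2. Signal: peak GFP intensity summed over objects 5-250 µm.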

COc1ncc2nc(-c3ccc(F)cc3)c(=O)n(C[C@H]3CCCO3)c2n1
inactive: Potency [1] > 11.4 µM | activity change, negative = inhibition [2] 3.08% | activity change, negative = inhibition [3] -6.14% | activity, negative = inhibition [4] -1.31% | Potency [5] > 9.22 µM | Potency [6] > 46 µM | Potency [7] | Potency [8] | outcome [9]

COc1ccc(-c2nc3cnc(OC)nc3n(Cc3cccc(OC)c3)c2=O)cc1
active: Potency [10] 2.51 µM
inactive: Potency [1] > 11.4 µM | activity change, negative = inhibition [2] -4% | activity change, negative = inhibition [3] -10.2% | activity, negative = inhibition [4] 27.2% | Potency [5] > 9.22 µM | Potency [6] > 46 µM | Potency [7] | Potency [11] | outcome [9]

COCCn1c(=O)c(C)nc2cnc(OCc3ccccc3)nc21
inactive: Potency [1] > 11.4 µM | activity change, negative = inhibition [2] -16.6% | activity change, negative = inhibition [3] -3.44% | activity, negative = inhibition [4] -9.48% | Potency [5] > 9.22 µM | Potency [6] > 46 µM | Potency [7] | Potency [8] | outcome [9]

Cc1cnc(CNc2ncnc3ccc(-c4ccccc4C#N)cc23)cn1
inactive: Potency [1] > 11.4 µM | activity change, negative = inhibition [2] 9.76% | activity change, negative = inhibition [3] 0.584% | activity, negative = inhibition [4] -10.7% | Potency [5] > 46 µM | Potency [6] > 46 µM | Potency [7] | Potency [8] | Potency [12] | outcome [13] | outcome [9]

COc1cccc(Cn2c(=O)c(-c3cccc(Cl)c3)nc3cncnc32)c1
inactive: Potency [1] > 11.4 µM | activity change, negative = inhibition [2] -20.4% | activity change, negative = inhibition [3] -10.8% | activity, negative = inhibition [4] -8.57% | Potency [5] > 9.22 µM | Potency [6] > 46 µM | Potency [8] | outcome [9]

COc1ccc(-c2nc3cnc(OC)nc3n(C3CC3)c2=O)cc1
inactive: Potency [1] > 11.4 µM | activity change, negative = inhibition [2] -14.2% | activity change, negative = inhibition [3] -0.173% | activity, negative = inhibition [4] 2.68% | Potency [5] > 9.22 µM | Potency [6] > 46 µM | Potency [7] | Potency [8] | Potency [11] | outcome [9]

COc1ccc(Oc2ncc3ncc(=O)n(CCC#N)c3n2)cc1
inactive: Potency [1] > 11.4 µM | activity change, negative = inhibition [2] -11.3% | activity change, negative = inhibition [3] -5.59% | activity, negative = inhibition [4] -8.02% | Potency [5] > 9.22 µM | Potency [6] > 46 µM | Potency [7] | outcome [9]
